We go through 19 molecules from PubChem BioAssay (Tox21).

The nature of assay [1]: qHTS assay to identify small molecule antagonists of the estrogen receptor alpha (ER-alpha) signaling pathway using the BG1 cell line in the presence of 0.1 nM 17-beta-estradiol - cell viability counter screen (AID 1259241). Further: nearly all actives have a fitted effect of over 40% in size. Further: potency means the concentration at half of the fitted maximal effect. The gist of the method: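 Cytotoxicity counter-screen: live-cell protease activity measured by fluorescence (30 min reagent step) in the same wells. Cells were VM7Luc4E2 with endogenous ER-alpha and ERE-driven luciferase, treated 22 hr at 37C alongside 0.1 nM 17beta-estradiol final.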
On the technique in general: qHTS replaces the single test concentration by a dilution series.

Assay [2] can be described thus: qHTS assay to identify small molecule antagonists of the androgen receptor (AR) signaling pathway using the MDA cell line in the presence of 0.5 nM R1881 - cell viability counter screen (AID 1259242). Further: nearly all actives have a fitted effect of over 45% in size. Further: potency means the concentration at half of the fitted maximal effect. An outline of the steps: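 Concentration-response screen of compounds for toxicity in MDA-kb2 reporter cells: 16 hr at 37C with 0.5 nM R1881, endpoint live-cell protease fluorescence measured in the reporter wells.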

Assay [3] addresses Androgen receptor (Homo sapiens) (UniProt P10275). Description: qHTS assay to identify small molecule antagonists of the androgen receptor (AR) signaling pathway using the MDA cell line in the presence of 0.5 nM R1881 (AID 1259243). Further: nearly all actives have a fitted effect of over 50% in size. The gist of the method: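 With R1881 held at 0.5 nM (final), compound effects on MMTV-luciferase expression in MDA-kb2 cells were scored by luminescence after a 16 hr, 37C incubation.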

The target of assay [4] is Estrogen receptor (Homo sapiens) (UniProt P03372). As to the kind of experiment: qHTS assay to identify small molecule antagonists of the estrogen receptor alpha (ER-alpha) signaling pathway using the BG1 cell line in the presence of 0.1 nM 17-beta-estradiol (AID 1259244). Further: nearly all actives have a fitted effect of over 50% in size. Further: potency means the concentration at half of the fitted maximal effect. An outline of the steps:
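Compounds were tested against 0.1 nM (final) 17beta-estradiol in VM7Luc4E2 cells, which express full-length ER-alpha and an ERE-luciferase reporter; luminescence was recorded following 22 h exposure.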

The nature of assay [5]: qHTS assay to identify small molecule HDAC inhibitors (AID 1259364). Further: potency means the concentration at half of the fitted maximal effect.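 Further: wild-type HCT-116 cells with endogenous class I/II HDAC activity; nearly all actives have a fitted effect of over 45% in size.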 The gist of the method: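 Screening used wild-type human colon HCT-116 cells incubated overnight, dosed with compounds for 2 hours, and assayed with a homogeneous luminogenic HDAC I/II reagent for 30 minutes at room temperature.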
Assay [6] is described as follows: qHTS assay to identify small molecule HDAC inhibitors - cell viability counter screen (AID 1259365). Further: nearly all actives have a fitted effect of over 50% in size. Further: potency means the concentration at half of the fitted maximal effect. The gist of the method:
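CellTiter-Glo luminescence (30 min, room temperature) reported viability after a 2 h compound exposure at 37 C. Cells: wild-type HCT-116, 1,500 per well, seeded the night before.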

Assay [7] in a line: qHTS assay to identify small molecule agonists of the sonic hedgehog signaling (Shh) pathway - cell viability counter screen (AID 1259366). Further: nearly all actives have a fitted effect of over 50% in size. Further: potency means the concentration at half of the fitted maximal effect. The gist of the method:
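Cytotoxicity counter screen: CellTiter-Fluor reagent added after 23 h compound exposure, then 1 h at 37C and fluorescence read. Cells were 3T3 Gli1-Luc, seeded 2,000 per well and dosed 4 h post-plating.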

A short description of assay [8]: qHTS assay to identify small molecule antagonists of the sonic hedgehog signaling (Shh) pathway - cell viability counter screen (AID 1259367). Further: nearly all actives have a fitted effect of over 55% in size. Further: potency means the concentration at half of the fitted maximal effect. An outline of the steps: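 Viability was read by CellTiter-Fluor fluorescence in the same wells, reagent added 23 hr into compound treatment and incubated 1 hr at 37C. The 3T3 Gli1-Luc reporter cells (2,000/well) received conditioned medium after compound and ran 24 hr.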

The nature of assay [9]: qHTS assay to identify small molecule agonists of the sonic hedgehog signaling (Shh) pathway (AID 1259368; calls by dose curve;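 further: NIH/3T3-derived 3T3Gli1-Luc cells carrying a stable Gli1-driven firefly luciferase reporter; series mostly up to about 92 µM; nearly all actives have a fitted effect of over 15% in size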). The gist of the method:
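Hedgehog pathway agonism scored by increased firefly luciferase luminescence in 3T3Gli1-Luc cells treated 24 hr at 37 C; detection used a 30 min room-temperature reagent incubation.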

“And” between values parts separate entries of the source, which are not always exact repeats. Equal values may be shown once. Records with an inconclusive call do not appear. Where a structure was tested more than once in an assay, its records may differ in their call. The source made the active and inactive calls. Unless noted, the call rests on the fitted dose curve; in most records, active means well fitted curve in the direction sought with a large enough effect in the repeat runs; inconclusive means weak or mixed curves; inactive means no such curve, though single readings can be large; an effect the other way counts as inactive or inconclusive.

Chain of Estrogen receptor (Homo sapiens) (P03372 whole entry, looked up): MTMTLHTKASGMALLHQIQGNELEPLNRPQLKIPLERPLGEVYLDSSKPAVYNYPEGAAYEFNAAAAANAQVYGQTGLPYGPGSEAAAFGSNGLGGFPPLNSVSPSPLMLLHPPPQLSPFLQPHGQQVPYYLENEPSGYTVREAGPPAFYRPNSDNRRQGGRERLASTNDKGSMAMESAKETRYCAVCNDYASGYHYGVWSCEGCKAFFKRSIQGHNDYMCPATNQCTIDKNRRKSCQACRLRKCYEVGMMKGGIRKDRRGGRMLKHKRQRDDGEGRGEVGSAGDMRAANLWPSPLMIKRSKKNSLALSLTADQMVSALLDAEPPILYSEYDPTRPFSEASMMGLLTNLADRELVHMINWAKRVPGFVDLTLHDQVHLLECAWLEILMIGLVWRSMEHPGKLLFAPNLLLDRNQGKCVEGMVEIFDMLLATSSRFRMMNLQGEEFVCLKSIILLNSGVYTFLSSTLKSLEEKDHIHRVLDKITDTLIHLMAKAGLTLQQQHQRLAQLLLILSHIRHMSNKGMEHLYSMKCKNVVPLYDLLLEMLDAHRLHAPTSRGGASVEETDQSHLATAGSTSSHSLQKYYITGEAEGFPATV
Chain of Androgen receptor (Homo sapiens) (P10275 whole entry, looked up): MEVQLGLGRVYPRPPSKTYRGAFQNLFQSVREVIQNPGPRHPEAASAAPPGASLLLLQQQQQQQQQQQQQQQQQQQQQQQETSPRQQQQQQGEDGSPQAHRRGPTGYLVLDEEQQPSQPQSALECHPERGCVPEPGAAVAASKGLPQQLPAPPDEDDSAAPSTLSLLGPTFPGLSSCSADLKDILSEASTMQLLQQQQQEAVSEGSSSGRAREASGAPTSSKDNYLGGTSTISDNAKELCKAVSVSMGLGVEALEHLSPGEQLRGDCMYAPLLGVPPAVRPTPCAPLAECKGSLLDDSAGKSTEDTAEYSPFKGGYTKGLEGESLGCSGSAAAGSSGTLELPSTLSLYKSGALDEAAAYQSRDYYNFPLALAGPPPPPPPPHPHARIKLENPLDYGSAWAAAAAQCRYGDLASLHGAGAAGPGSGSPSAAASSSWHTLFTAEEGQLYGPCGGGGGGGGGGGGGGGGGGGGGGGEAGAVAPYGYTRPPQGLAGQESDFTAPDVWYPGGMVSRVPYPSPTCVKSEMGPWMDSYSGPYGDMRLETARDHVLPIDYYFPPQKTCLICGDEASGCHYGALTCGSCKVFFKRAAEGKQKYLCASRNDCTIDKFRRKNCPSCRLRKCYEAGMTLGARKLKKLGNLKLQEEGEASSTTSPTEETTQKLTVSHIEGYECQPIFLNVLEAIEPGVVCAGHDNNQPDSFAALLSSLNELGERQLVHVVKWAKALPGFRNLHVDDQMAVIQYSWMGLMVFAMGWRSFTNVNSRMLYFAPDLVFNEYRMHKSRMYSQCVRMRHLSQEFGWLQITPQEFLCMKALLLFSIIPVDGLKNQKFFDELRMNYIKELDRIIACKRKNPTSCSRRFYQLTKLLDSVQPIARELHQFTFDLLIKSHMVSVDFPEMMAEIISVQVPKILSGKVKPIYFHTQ

On to `CC1=C(C(=O)Nc2ccccc2)SCCO1`, for which the Potency entry in assay [1], in assay [2], in assay [3], in assay [4], in assay [6] and in assay [7] was “inactive” each time. For the same molecule, the Potency entry in [8] and in [9] was “inactive” each time. Moreover, in assay [5], the Potency was 24.7 µM (active) and 27.3 µM (active).

Regarding `COc1ccc(O)c(C(C)(C)C)c1`, the Potency result in [1], in assay [2], in [4], in [5], in assay [6] and in [7] was “inactive” each time. Besides, the Potency entry in [8] and in assay [9] was “inactive” throughout.

Turning to `CCC[CH2][Sn]([Cl])([CH2]CCC)[CH2]CCC`, the Potency is 7.71 µM (active) and 6.11 µM (active) in assay [1]; 1.09 µM (active) and 686 nM (active) in [2]; 487 nM (active) and 433 nM (active) in assay [4]; 19.4 µM (active) and 17.2 µM (active) in [6]; 217 nM (active) and 386 nM (active) in assay [7]; 487 nM (active) and 770 nM (active) in assay [8]. Also, the Potency result in [5] and in [9] was “inactive” in each case.

On to `C[N+](C)(C)C`, for which the Potency result in assay [1], in assay [2], in [4], in assay [5], in [6] and in assay [7] was “inactive” throughout. Moreover, the Potency entry in [8] and in [9] was “inactive” each time.

In the case of `CCOC(=O)c1ccccc1N`, the Potency entry in assay [1], in [2], in assay [4], in assay [5], in assay [6] and in assay [7] was “inactive” throughout. The Potency entry in assay [8] and in [9] was “inactive” each time.

Take `CC(C)Nc1nc(Cl)nc(NC(C)C)n1`: the Potency entry in assay [1], in [2], in [4], in [5], in [6] and in assay [7] was “inactive” in each case. Besides, the Potency result in [8] and in assay [9] was “inactive” throughout.

In the case of `N#Cc1cccnc1`, the Potency entry in [1], in assay [2], in assay [4], in assay [5], in [6] and in assay [7] was “inactive” each time. Besides, the Potency result in [8] and in assay [9] was “inactive” throughout.

For `CCCCC(C#N)(Cn1cncn1)c1ccc(Cl)cc1` (stereo not drawn), the Potency result in assay [1], in assay [2], in [4], in assay [5], in assay [6] and in assay [7] was “inactive” each time. The Potency result in [8] and in [9] was “inactive” in each case.

As to `CCCCCCCCCc1ccc(O)cc1`, the Potency result in assay [1], in assay [2], in assay [4], in assay [5], in assay [6] and in assay [7] was “inactive” in each case. The Potency entry in assay [8] and in assay [9] was “inactive” throughout.

On to `CCCCCCCC[N+](C)(CCCCCCCC)CCCCCCCC`, for which the Potency is 24.3 µM (active) and 27.3 µM (active) and 48.6 µM (active) in assay [1]; 17.2 µM (active) and 3.44 µM (active) and 15.4 µM (active) in assay [2]; 1.22 µM (active) and 15.4 µM (active) in assay [4]; “inactive and 61.1 µM (active)” in assay [6]; 48.5 µM (active) and 9.7 µM (active) and 19.3 µM (active) in assay [7]; 61 µM (active) and 10.9 µM (active) and 24.3 µM (active) in assay [8]. Besides, the Potency result in assay [5] and in assay [9] was “inactive” each time.

With `CC(C)CON=O`, the Potency entry in [1], in assay [2], in assay [4], in [5], in [6] and in assay [7] was “inactive” throughout. Also, the Potency entry in [8] and in [9] was “inactive” throughout.

For the molecule `O=NN1CCOCC1`, the Potency entry in assay [1], in assay [2], in [4], in [5], in assay [6] and in assay [7] was “inactive” throughout. Moreover, the Potency result in assay [8] and in assay [9] was “inactive” each time.

Turning to `CN(C)P(=O)(N(C)C)N(C)C`, the Potency result in [1], in [2], in [4], in assay [5], in assay [6] and in [7] was “inactive” throughout. For the same molecule, the Potency result in assay [8] and in assay [9] was “inactive” in each case.

For the molecule `CCCCCCCCCCCCCl`, the Potency entry in assay [1], in assay [2], in assay [4], in [5], in [6] and in [7] was “inactive” throughout. Besides, the Potency entry in assay [8] and in assay [9] was “inactive” in each case.

For `CCN(CC)C(=O)C(C)Oc1cccc2ccccc12` (stereo not drawn), the Potency result in assay [1], in [2], in assay [5], in [6], in [7] and in assay [8] was “inactive” throughout. Moreover, in [9], the Potency result is “inactive”. Further, the Potency in assay [4] was 61.1 µM (active).

`Cc1ccc([N+](=O)[O-])cc1`: the Potency entry in [1], in assay [2], in assay [4], in [5], in assay [6] and in assay [7] was “inactive” each time. The Potency result in assay [8] and in assay [9] was “inactive” each time.

Regarding `Oc1ccc(Cl)cc1Cl`, the Potency entry in assay [1], in assay [2], in [4], in assay [5], in assay [6] and in assay [7] was “inactive” each time. The Potency entry in assay [8] and in [9] was “inactive” throughout.

For `CCC/C=N/O`, the Potency entry in [1], in [2], in assay [4], in assay [5], in assay [6] and in assay [7] was “inactive” throughout. Besides, the Potency entry in [8] and in assay [9] was “inactive” each time.

Regarding `OCCOCCO`, the Potency result in assay [1], in assay [2], in [4], in assay [5], in assay [6] and in assay [9] was “inactive” each time. In addition, the Potency was 56.1 µM (active) and inactive in [7]; 14.1 µM (active) and inactive in assay [8].
